Consider eight compounds from PubChem BioAssay (EPA / NIEHS).

In general, AC50 refers to the concentration giving half of the maximal activity seen.

A short description of assay [1]: BSK_LPS_PGE2: BioMAP Diversity Plus: LPS Assay for Prostaglandin E2 (PGE2) Biomarker Activity (AID 2283082). As to conditions: primary human HUVEC with PBMC; actives raise or lower the signal. The essentials: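 HUVEC plus human PBMC co-culture stimulated with LPS; secreted PGE2 quantified by ELISA 24 h after chemical dosing. Activity fitted bidirectionally against DMSO baseline; parallel SRB staining (0.1% SRB after 10% TCA fixation, 560 nm) flags overt cytotoxicity.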

Read-out in assay [2]: Macrophage colony-stimulating factor (MCSF), CSF1 (gene 1435)
The experiment in a line: BSK_LPS_MCSF: BioMAP Diversity Plus: LPS Assay for Macrophage colony-stimulating factor (MCSF) Biomarker Activity (AID 2283083). Conditions: primary human HUVEC with PBMC; actives raise or lower the signal. The essentials:
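HUVEC + PBMC co-culture (human primary), 24 h post-dose; M-CSF by ELISA; gain/loss of signal fitted bidirectionally vs DMSO baseline.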

Read-out in assay [3]: Tissue Factor, F3 (gene 2152)
The experiment in a line: BSK_LPS_TissueFactor: BioMAP Diversity Plus: LPS Assay for Tissue Factor Biomarker Activity (AID 2283084). As to conditions: primary human HUVEC with PBMC; actives raise or lower the signal. The essentials: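 HUVEC/PBMC co-culture, LPS-activated; CD142 ELISA read 24 h post-dose; bidirectional curve fit vs DMSO negative control.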

Read-out in assay [4]: Tumor necrosis factor (Homo sapiens) (UniProt P01375)
The experiment in a line: BSK_LPS_TNFa: BioMAP Diversity Plus: LPS Assay for Tumour Necrosis Factor alpha (TNFa) Biomarker Activity (AID 2283085). Conditions: primary human HUVEC with PBMC; actives raise or lower the signal. An outline of the steps:
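Human umbilical vein endothelial cells co-cultured with PBMC and stimulated with LPS. TNFa was measured by ELISA 24 h after chemical dosing, fitted bidirectionally relative to DMSO.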

Read-out in assay [5]: Vascular cell adhesion molecule 1 (VCAM1), VCAM1 (gene 7412)
The experiment in a line: BSK_LPS_VCAM1: BioMAP Diversity Plus: LPS Assay for Vascular cell adhesion molecule 1 (VCAM1) Biomarker Activity (AID 2283086). Conditions: primary human HUVEC with PBMC; actives raise or lower the signal. An outline of the steps:
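Human umbilical vein endothelial cells co-cultured with PBMC and stimulated with LPS; VCAM-1 measured by ELISA 24 h after dosing. Bidirectional curve fitting against DMSO baseline; cytotoxicity tracked in parallel by SRB total-protein staining.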

Read-out in the next assay: CD38, CD38 (gene 952)
In words: BSK_SAg_CD38: BioMAP Diversity Plus: SAg Assay for CD38 Biomarker Activity (AID 2283087). As to conditions: primary human HUVEC with PBMC; actives raise or lower the signal. An outline of the steps: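 Human HUVEC plus PBMC co-culture stimulated with superantigen; CD38 measured by ELISA 24 h after chemical dosing. Fluorescence read-out, bidirectional fit against DMSO; cytotoxicity tracked in parallel by SRB and Alamar Blue.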

Read-out in the next assay: CD40, CD40 (gene 958)
In words: BSK_SAg_CD40: BioMAP Diversity Plus: SAg Assay for CD40 Biomarker Activity (AID 2283088). Conditions: primary human HUVEC with PBMC; actives raise or lower the signal. An outline of the steps: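 HUVEC/PBMC co-culture, 24 h post-dose; CD40 by ELISA, fluorescence intensity; bidirectional fit vs DMSO negative control.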

Read-out in another assay: CD69, CD69 (gene 969)
In words: BSK_SAg_CD69: BioMAP Diversity Plus: SAg Assay for CD69 Biomarker Activity (AID 2283089).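 For AC50: cell surface CD69 protein quantified by ELISA with fluorescence detection.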 Conditions: primary human HUVEC with PBMC; actives raise or lower the signal. The essentials:
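Values derive from bidirectional fitting relative to DMSO vehicle. Cells: umbilical vein endothelium plus peripheral blood mononuclear cells, treated 24 h before fluorescent ELISA for CD69.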

Read-out in assay [6]: Monocyte Chemoattractant Protein-1 (MCP1), CCL2 (gene 6347)
The experiment in a line: BSK_SAg_MCP1: BioMAP Diversity Plus: SAg Assay for Monocyte Chemoattractant Protein-1 (MCP1) Biomarker Activity (AID 2283090). As to conditions: primary human HUVEC with PBMC; actives raise or lower the signal. The essentials: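 MCP-1 levels in the endothelial–PBMC SAg co-culture were quantified by ELISA at 24 h post-dosing; both increases and decreases versus DMSO scored. Cytotoxicity monitored by SRB total protein in parallel cultures.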

Read-out in assay [7]: E-selectin (Homo sapiens) (UniProt P16581)
The experiment in a line: BSK_SAg_Eselectin: BioMAP Diversity Plus: SAg Assay for Eselectin Biomarker Activity (AID 2283091). As to conditions: primary human HUVEC with PBMC; actives raise or lower the signal. An outline of the steps:
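E-selectin ELISA readout at 24 h post-dosing in human umbilical vein endothelial cell/PBMC co-culture; gain or loss of signal fitted relative to DMSO baseline.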

Read-out in assay [8]: Monokine induced gamma interferon (MIG), CXCL9 (gene 4283)
The experiment in a line: BSK_SAg_MIG: BioMAP Diversity Plus: SAg Assay for Monokine induced gamma interferon (MIG) Biomarker Activity (AID 2283092). Conditions: primary human HUVEC with PBMC; actives raise or lower the signal. The essentials:
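Values reflect bidirectional fitting of ELISA-measured MIG against DMSO vehicle, taken 24 h after dosing of a co-culture of human umbilical vein endothelial cells and peripheral blood mononuclear cells.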

The nature of assay [9]: BSK_SAg_PBMCCytotoxicity: PBMC Cytotoxicity Assessment in the BioMAP Diversity Plus: SAg Assay (AID 2283093).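 For AC50: PBMC superantigen activated with SEB plus TSST-1 one hour after compound addition.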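 Note: PBMC viability measured as Alamar Blue reduction fluorescence at 546/580 nm; fitted both ways against DMSO so a hit may be loss or gain of signal.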 Conditions: primary human HUVEC with PBMC. An outline of the steps:
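Human umbilical vein endothelial cells co-cultured with PBMC; PBMC (75,000/well) pre-treated with compound 1 h, then activated with SEB and TSST-1 (20 ng/mL final each) for 90 h. Alamar Blue added 6 h, fluorescence 546/580 nm; bidirectional fit versus DMSO.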

Read-out in assay [10]: Interleukin-8 (IL8), CXCL8 (gene 3576)
The experiment in a line: BSK_SAg_IL8: BioMAP Diversity Plus: SAg Assay for Interleukin-8 (IL8) Biomarker Activity (AID 2283094). As to conditions: primary human HUVEC with PBMC; actives raise or lower the signal. An outline of the steps:
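Human umbilical vein endothelial cells co-cultured with PBMC, stimulated with superantigen; IL-8 measured by ELISA 24 h after chemical dosing. Bidirectional fitting versus DMSO; SRB staining in parallel cultures tracks cytotoxicity.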

The nature of assay [11]: BSK_SAg_Proliferation: Cell Proliferation Assessment in the BioMAP Diversity Plus: SAg Assay (AID 2283095). As to conditions: primary human HUVEC with PBMC. The essentials:
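Human umbilical vein endothelial cells co-cultured with PBMC; sulforhodamine B total-protein staining (0.1% SRB after 10% TCA fixation, absorbance 560 nm) at 96 h in sub-confluent culture. Fitted bidirectionally against DMSO.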

Assay [12] is described as follows: BSK_SAg_SRB: Viability Assessment in the BioMAP Diversity Plus: SAg Assay (AID 2283096).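 Note: cells read one day after compound addition; hits may be either gain or loss of signal compared with DMSO.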 Conditions: primary human HUVEC with PBMC. An outline of the steps:
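Endothelial/PBMC primary human co-culture; compound 24 h; fix 10% TCA, stain 0.1% SRB, A560; protein content as cytotoxicity proxy; bidirectional curve fit, DMSO = baseline.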

The source made the active and inactive calls. Rule for the calls: active = hit-call score of the fitted dose curve at least 0.9, where 1 is the maximum; inactive = score below 0.9.

E-selectin (Homo sapiens), sequence (P16581 whole entry, looked up): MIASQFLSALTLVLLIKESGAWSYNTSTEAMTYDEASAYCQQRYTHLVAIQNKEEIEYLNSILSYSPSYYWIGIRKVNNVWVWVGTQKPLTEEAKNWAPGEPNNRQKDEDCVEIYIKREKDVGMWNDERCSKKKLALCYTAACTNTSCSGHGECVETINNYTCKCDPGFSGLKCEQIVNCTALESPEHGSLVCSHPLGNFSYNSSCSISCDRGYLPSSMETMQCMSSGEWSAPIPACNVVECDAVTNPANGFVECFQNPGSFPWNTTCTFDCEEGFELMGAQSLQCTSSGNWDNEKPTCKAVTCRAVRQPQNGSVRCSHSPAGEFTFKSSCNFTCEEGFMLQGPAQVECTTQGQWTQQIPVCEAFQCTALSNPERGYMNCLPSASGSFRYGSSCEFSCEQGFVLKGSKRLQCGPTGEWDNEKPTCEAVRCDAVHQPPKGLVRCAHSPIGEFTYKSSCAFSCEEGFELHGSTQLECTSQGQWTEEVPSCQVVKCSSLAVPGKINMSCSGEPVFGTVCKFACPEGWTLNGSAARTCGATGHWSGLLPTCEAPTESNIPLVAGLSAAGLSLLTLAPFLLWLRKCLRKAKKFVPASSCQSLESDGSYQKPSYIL
Tumor necrosis factor (Homo sapiens), sequence (P01375 whole entry, looked up): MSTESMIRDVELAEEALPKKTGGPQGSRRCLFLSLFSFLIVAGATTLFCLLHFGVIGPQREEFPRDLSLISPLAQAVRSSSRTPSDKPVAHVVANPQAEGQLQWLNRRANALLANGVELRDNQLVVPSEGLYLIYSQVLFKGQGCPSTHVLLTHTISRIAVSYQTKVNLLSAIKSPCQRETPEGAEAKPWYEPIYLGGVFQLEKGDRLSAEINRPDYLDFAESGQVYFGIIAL

For `CCC[CH2][Sn]([Cl])([CH2]CCC)[CH2]CCC`, in assay [1], the outcome was inactive. Also, the AC50 in assay [2] was 0.615 µM (active); in [3] it was 0.148 µM (active); in assay [4], 0.248 µM (active); in assay [5], 0.148 µM (active); in the assay with CD38, CD38 (gene 952), 0.248 µM (active); with CD40, CD40 (gene 958), 0.148 µM (active). Further, the AC50 with CD69, CD69 (gene 969) was 0.148 µM (active); in [6], 0.148 µM (active); in [7] it was 0.148 µM (active); in [8] it was 0.148 µM (active); in [9], 0.148 µM (active); in [10] it was 0.148 µM (active). In addition, the AC50 in assay [11] and in assay [12] was 0.148 µM (active) throughout.

For `OCCOCCO`, the outcome in [1] was “inactive”; in assay [2], “inactive”; in [3], “inactive”; in assay [4], “inactive”; in [5], “inactive”; with CD38, CD38 (gene 952) it was “inactive”. Besides, the outcome was “inactive” in the assay with CD40, CD40 (gene 958); “inactive” in the assay with CD69, CD69 (gene 969); “inactive” in assay [6]; “inactive” in [7]; “inactive” in assay [8]; “inactive” in assay [9]. For the same compound, the result in [10], in assay [11] and in assay [12] was inactive.

Regarding `CCN(CC)CCO`, the outcome in assay [1] is “inactive”; in assay [2] it was “inactive”; in assay [3], “inactive”; in assay [4] it was “inactive”; in assay [5], “inactive”; with CD38, CD38 (gene 952) it was “inactive”. The outcome with CD40, CD40 (gene 958) is “inactive”; with CD69, CD69 (gene 969), “inactive”; in [6], “inactive”; in assay [7], “inactive”; in assay [8], “inactive”; in assay [9] it was “inactive”. Moreover, the outcome in [10], in assay [11] and in [12] was inactive.

For the compound `N#CC(Br)Br`, the outcome is “inactive” in assay [1]; “inactive” in [2]; “inactive” in [3]; “inactive” in assay [4]; “inactive” in assay [5]; “inactive” in the assay with CD38, CD38 (gene 952). Moreover, the outcome is “inactive” in the assay with CD40, CD40 (gene 958); “inactive” with CD69, CD69 (gene 969); “inactive” in assay [6]; “inactive” in [7]; “inactive” in [8]; “inactive” in [9]. In addition, the outcome in [10], in assay [11] and in [12] was inactive.

Consider `COc1cc(C=O)cc2c1[C@H](COC(N)=O)[C@]1(OC(C)=O)ON2C[C@H]2[C@@H]1N2C(C)=O`, for which the result in assay [1] and in assay [4] was inactive. Moreover, the AC50 was 3.97 µM (active) in assay [2]; 14.3 µM (active) in assay [3]; 16.7 µM (active) in assay [5]; 15.9 µM (active) with CD38, CD38 (gene 952); 18.2 µM (active) in the assay with CD40, CD40 (gene 958); 13.2 µM (active) with CD69, CD69 (gene 969). Also, the AC50 in assay [6] was 5.75 µM (active); in [7], 21.4 µM (active); in [8] it was 28.7 µM (active); in [9], 4.25 µM (active); in [10], 8.56 µM (active); in assay [11], 0.402 µM (active). Moreover, the AC50 in [12] is 4.34 µM (active).

As to `Cn1cc(-c2ccccc2)c(=O)c(-c2cccc(C(F)(F)F)c2)c1`, in assay [1], the AC50 was 2.7 µM (active). For the same compound, the outcome was “inactive” in [2]; “inactive” in [3]; “inactive” in assay [4]; “inactive” in assay [5]; “inactive” with CD38, CD38 (gene 952); “inactive” with CD40, CD40 (gene 958). Besides, the outcome with CD69, CD69 (gene 969) was “inactive”; in assay [6] it was “inactive”; in [7], “inactive”; in assay [8], “inactive”; in assay [9], “inactive”; in assay [10], “inactive”. For the same compound, the outcome in [11] and in assay [12] was inactive.

With `Cc1ccc(N)cc1`, the outcome in assay [1] was “inactive”; in assay [2], “inactive”; in [3], “inactive”; in [4] it was “inactive”; in assay [5], “inactive”; in the assay with CD38, CD38 (gene 952), “inactive”. Further, the outcome with CD40, CD40 (gene 958) is “inactive”; in the assay with CD69, CD69 (gene 969), “inactive”; in assay [6], “inactive”; in assay [7], “inactive”; in assay [8] it was “inactive”; in [9], “inactive”. Moreover, the result in assay [10], in assay [11] and in [12] was inactive.

With `CC(O)CCO` (stereo not given), the outcome in assay [1] is “inactive”; in [2], “inactive”; in [3] it was “inactive”; in assay [4] it was “inactive”; in assay [5], “inactive”; with CD38, CD38 (gene 952), “inactive”. For the same compound, the outcome was “inactive” with CD40, CD40 (gene 958); “inactive” in the assay with CD69, CD69 (gene 969); “inactive” in [6]; “inactive” in [7]; “inactive” in [8]; “inactive” in assay [9]. Besides, the result in assay [10], in [11] and in assay [12] was inactive.
